High-throughput results as filed in PubChem BioAssay.
This is a sample that favours compounds with a hit; in the whole collection about 3.5% have one here.
CRE Fsk mod: CRE-bla signaling modulation under forskolin stimulation; CHO CRE-bla reporter (cAMP response element driving beta-lactamase), forskolin EC10, beta-lactamase ratio; Potency, µM (highest dose often 38.2 µM), usual class: activators; actives 2.5% (n = 71,000); AID 662; active = well fitted activation curve with a large enough effect in the signal ratio, with a control signal flat, not every such curve was filed as active; inconclusive = small, poorly fitted or top-dose-only effect, or effect the other way, or a change in a side signal; the % refers to the signal ratio
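Modulation of forskolin-driven signalling is measured in CHO cells carrying a CRE-controlled beta-lactamase reporter. Cells are stimulated with EC10 NKH 477 in the presence of titrated compound for 3 h at 37 °C, then loaded with CCF4 for 2 h at room temperature.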
Hsp90 Hop PPI: changes Hsp90-Hop TPR2A binding signal, up or down | actives 0.44% (n = 71,000) | AlphaScreen TPR2A-His6 binding biotin-Hsp90 C-terminal peptide | Potency, µM (highest dose often 57 µM); active = well fitted curve in either direction with a large enough effect; inconclusive = small, poorly fitted or top-dose-only effect, or another doubt
TSHR agonist: activates the human thyroid stimulating hormone receptor. P16473. HEK293-CNG-TSHR cells (CNG channel as cAMP sensor), membrane potential dye, cAMP. Potency, µM (doses to about 57.1 µM), actives largely listed as activators. actives 0.48% (n = 73,000). AID 926; active = well fitted activation curve with a large enough effect in the main read-out, with a control signal flat, not every such curve was filed as active; inconclusive = small, poorly fitted or top-dose-only effect, or a change in a side signal; inactive = no such curve, though single readings can be large or run the other way; reference of the percent scale not stated here;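 also: the control signal comes from parental cells without the receptor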
Target sequence (P16473 whole entry, looked up): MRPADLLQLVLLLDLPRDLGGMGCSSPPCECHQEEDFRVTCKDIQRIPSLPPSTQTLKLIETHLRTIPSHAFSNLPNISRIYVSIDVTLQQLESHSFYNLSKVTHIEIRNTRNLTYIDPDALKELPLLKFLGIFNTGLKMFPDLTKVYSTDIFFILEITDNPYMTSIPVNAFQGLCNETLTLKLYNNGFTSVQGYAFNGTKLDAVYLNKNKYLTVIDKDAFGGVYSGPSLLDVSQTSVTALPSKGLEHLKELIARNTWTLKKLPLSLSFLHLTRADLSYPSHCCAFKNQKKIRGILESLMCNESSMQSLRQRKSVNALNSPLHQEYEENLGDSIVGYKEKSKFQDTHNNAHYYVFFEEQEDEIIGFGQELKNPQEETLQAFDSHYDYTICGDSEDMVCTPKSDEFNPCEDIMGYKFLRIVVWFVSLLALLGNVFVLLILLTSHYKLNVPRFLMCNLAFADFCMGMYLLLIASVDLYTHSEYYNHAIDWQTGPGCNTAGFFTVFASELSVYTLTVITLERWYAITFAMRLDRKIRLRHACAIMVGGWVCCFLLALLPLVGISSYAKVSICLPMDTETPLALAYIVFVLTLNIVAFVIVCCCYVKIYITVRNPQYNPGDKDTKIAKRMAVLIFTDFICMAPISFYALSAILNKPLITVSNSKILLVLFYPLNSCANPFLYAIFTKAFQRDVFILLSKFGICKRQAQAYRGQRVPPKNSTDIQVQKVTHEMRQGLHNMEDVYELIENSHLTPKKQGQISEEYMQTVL
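HEK 293 cells stably expressing TSHR and a modified CNG channel, with CNG-only parental cells as counterscreen, were preloaded 60 min at room temperature with membrane potential dye containing 100 uM RO 20-1724. Compound exposure was 30 min, and depolarization was read as fluorescence at 590 nm.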
HEK293 cAMP cs: parental HEK293 cAMP activation (counter-screen); actives 2.5% (n = 73,000); Potency, µM (doses to about 57.1 µM), most hits filed as activators; parental HEK293 CNG cAMP sensor, membrane potential fluorescence; active = well fitted activation curve with a large enough effect; inconclusive = small, poorly fitted or top-dose-only effect; inactive = no such curve, though single readings can be large or run the other way; also: nearly all actives have a fitted effect of over 55% in size
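Counterscreen for endogenous-receptor signalling: CNG-channel HEK 293 cells report cAMP rise by membrane depolarization. After 60 min dye equilibration with 100 uM RO 20-1724, compounds incubated 30 min before bottom-read fluorescence at 590 nm.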
IkB signaling: inhibitors of IkB signaling in ABC-DLBCL cells | ABC-DLBCL IkBa-CBG/CBR dual luciferase ratio, 4 h; response scale: scaled: untreated 0%, proteasome inhibitor 100% | Potency, µM (series often up to 57.1 µM) | actives 0.04% (n = 110,000) | AID 445; active = well fitted curve in the direction sought with a large enough effect in the signal ratio, not every such curve was filed as active; inconclusive = small, poorly fitted or top-dose-only effect, or a change in a side signal; the % refers to the signal ratio;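 also: the direction sought is a rising ratio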
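In this assay, an IκBα–CBG68 fusion accumulates when IKK-driven degradation is blocked; native CBR normalizes for cell number. OCI-Ly3 cells were treated 4 h with compound and doxycycline, then green and red light read after Chroma-Glo addition.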
Hsp90-TPR2A inh: confirmation and counter-screen of Hsp90 TPR2A co-chaperone interaction disrupters; shares compounds with Hsp90 Hop PPI; AlphaScreen TPR2A-His6 / biotin-Hsp90 peptide binding; activity, negative = inhibition, % at 40 µM or 46 µM, hits read low; actives 100% (n = 45); AID 632;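 active = compound lowering the Hsp90 and TPR2A binding signal, whether or not the linker counterscreen also flagged it as an artifact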
Numbers stand for hits; 0 = inactive; ? = inconclusive; - = no result shown; + = active, no number; ! = repeats disagree; [ ] = remark or other dose.

SMILES	CRE Fsk mod	Hsp90 Hop PPI	TSHR agonist	HEK293 cAMP cs	IkB signaling	others
CSc1nc2ccccc2n1C(=O)Oc1ccccc1	0	0	?	25µM	0
COc1ccc2c(c1)[C@]13CCCC[C@@H]1[C@H](C2)NCC3	0	0	?	?	0
O=C(Oc1ccccc1)N1CCC2(CC1)CN(C(c1ccccc1)c1ccccc1)C2	0	0	?	32µM	0[11.4 µM]
C=CCOC(=O)COc1cc(C)cc2oc(=O)c3c(c12)CCC3	?	0	?	5µM	0
N#Cc1ccccc1Cn1cc(C(=O)c2ccco2)c2ccccc21	0	0	?	16µM	0
CC(=O)OCC1=C(C(=O)[O-])N2C(=O)[C@@H](NC(=O)CCC[C@@H](N)C(=O)[O-])[C@@H]2SC1.[Zn+2]	0	0	0	0	0
CCCCCCCCOC(=O)c1ccccc1C(=O)OCCCCCCCC	0	?	0	0	0
C=C(CC1(C(C)NP(=O)(c2ccccc2)c2ccccc2)CC1)c1ccccc1 (configuration not stated)	0	0	?	16µM	-
CCCCn1c(C)c(C(=O)OCC)c2c(CN3CCOCC3)c(O)ccc21	0	0	?	6.3µM	0
C=C(C)[C@@H]1CN[C@H](C(=O)O)[C@H]1CC(=O)O	0	0	?	?	0
O=S(=O)(NCCO)c1cc[c]([Sb](=[O])([OH])[OH])cc1	0[7.6 µM]	0[11 µM]	0[11.4 µM]	0[11.4 µM]	0[11.4 µM]
CC[C@@]12CCCN3CC[C@@]4(c5ccc(OC)c(O)c5N(C(C)=O)[C@H]4CC1)[C@H]32	0	0	0	0	0[11.4 µM]
Cc1ccc(OP(=O)(Oc2ccc(C)cc2)Oc2ccc(C)cc2)cc1	0	16µM	-	0	0
NC(=NCCC[C@@H](N)C(=O)O)N[N+](=O)[O-]	0	0	?	?	0
CN(CC1COc2ccccc2O1)c1nc(-c2cccnc2)nc2ccccc12 (configuration not stated)	?	0	?	25µM	?
Cn1ncnc2c(=O)n(C)c(=O)nc1-2	?	0.79µM	?	?	?	Hsp90-TPR2A inh=+
COC(=O)[C@]1(C)C[C@H]1[C@H](NP(=O)(c1ccccc1)c1ccccc1)c1ccccc1	0	0	?	?	-
O=c1ccc2cc(O[C@@H]3O[C@@H](CO)[C@@H](O)[C@@H](O)[C@H]3O)c(O)cc2o1	?	0	0	0	0[11.4 µM]
CCOC(=O)c1ncn2c1[C@H]1CCCN1C(=O)c1cc(OC)ccc1-2	13µM!	0	0	0	0
CCC(=O)c1cn(Cc2ccccc2C#N)c2ccccc12	0	0	?	20µM	0
Ic1ccccc1CN[C@@H]1C2CCN(CC2)[C@H]1C(c1ccccc1)c1ccccc1	0	0	?	?	0
CC(C)(C)NCc1cccn1-c1sc2c(c1C#N)CCCC2	0	?	?	25µM	0
CCOc1ccc2[nH]c(=O)c(CN(CCO)C3(c4nnnn4C4CCCCC4)CCCCC3)cc2c1	0	0	?	25µM	0
N#Cc1ccccc1Cn1cc(C(=O)C2CC2)c2ccccc21	0	0	?	?	0
O=C(c1ccco1)N1CCN(Cc2ccccc2C(F)(F)F)CC1	?	0[11 µM]	?	4µM	0
SMILES	CRE Fsk mod	Hsp90 Hop PPI	TSHR agonist	HEK293 cAMP cs	IkB signaling	others
O=C(Oc1ccccc1)N1CCC2(CC1)CN(Cc1ccncc1)C2	0	0	0	0	0[11.4 µM]
COc1ccc(C[C@@H]2NC[C@H](O)[C@H]2OC(C)=O)cc1	?	0	0	0	?
CCCCOC(=O)c1ccccc1C(=O)OCc1ccccc1	0	?	?	16µM	?
Cc1[nH]nc2c1C1(CCC3(CC1)OCCO3)C(C#N)=C(N)O2	0	0	10µM	0	0
O=CN1C[C@H]2C[C@@H](C1)c1cccc(=O)n1C2	0	0	0	0	0[11.4 µM]
O=C(Cn1cc(C(=O)c2ccccc2F)c2ccccc21)NCc1ccco1	?	0	0	0	0
CC(C)C[C@H]1C(=O)N2CCC[C@@H]2[C@]2(O)O[C@](NC(=O)[C@H]3C=C4c5cccc6[nH]cc(c56)C[C@H]4N(C)C3)(C(C)C)C(=O)N12	?	?	0	0	0[11.4 µM]
O=C(O)[C@@H](O)[C@@H](O)[C@@H]1[O][Sb][O][C@@H]1CO	0[7.6 µM]	0[11 µM]	-	0[11.4 µM]	0[11.4 µM]
Cc1c2ccncc2c(C)c2c1[nH]c1ccccc12	16µM!	0	0	0	?
CCCCn1c(O)c(C(CC)=NCCc2ccccc2)c(=O)[nH]c1=O	10µM	0	?	?	?
CCN(CC)C(=O)N[C@H]1C[C@H]2c3cccc4[nH]cc(c34)C[C@@H]2N(C)C1	0	0	0	0	0
C=C[C@@H]1C[C@@]1(C)[C@@H](NP(=O)(c1ccccc1)c1ccccc1)c1ccccc1	0	0	?	5µM	-
CCc1ccc(OCCCN=C(C)c2c(O)n(C)c(=O)n(C)c2=O)cc1	0	0	?	?	?
CCN1C[C@@]2(COC)[C@H](O)C[C@H](OC)[C@@]34[C@@H]5C[C@@]6(O)[C@H](OC(=O)c7ccccc7)[C@H]5[C@@](OC(C)=O)([C@H]([C@@H](OC)[C@H]23)[C@H]14)[C@H](O)[C@@H]6OC	0	0	0	0	0[11.4 µM]
Cc1nccc2c1[nH]c1ccccc12	0	0	?	0	?
CC[C@H]1CN2CC[C@@H]1C[C@@H]2[C@H](O)c1ccnc2ccccc12	?	0	0	0	0[11.4 µM]
CC(C)CC(N(C)C)C1(c2ccc(Cl)cc2)CCC1 (configuration not stated)	-	-	?	25µM	-
CN(C)c1ccc(N=Nc2ccccc2)cc1	?	13µM	?	0	?
CN1Cc2c(ccc3c2OCO3)[C@@H]2[C@@H](O)Cc3cc4c(cc3[C@@H]21)OCO4	3.2µM!	0	?	0	?
C[C@H]1C(=O)O[C@H]2CCN3CC=C(COC(=O)[C@](C)(O)[C@@]1(C)O)[C@H]23	0	0	0	0	0[11.4 µM]
CCCCOC(=O)COc1cc(C)cc2oc(=O)c3c(c12)CCC3	0	0	0	0	0
